The values that follow come from PubChem BioAssay.

Values joined by “and” are separate entries in the source; they are usually repeats but may differ in a detail not shown here. Equal entries are not always repeated. Inconclusive results are not listed. For some assays here: Results with a measured potency or affinity are listed apart. Active and inactive are the calls of the source.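 The calls were made as follows, unless noted: active = normalized viability below 100% at a tested concentration; inactive = the rest.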

Assay [1] concerns Aerobactin synthetase IucA (Klebsiella pneumoniae). Briefly: inhibition of K. pneumoniae IucA enzyme – biochemical, Tocris library, absorbance (AID 1345561; call rule not given here;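 also: 100% = enzyme without compound and 0% = no enzyme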). To be noted: purified IucA enzyme assay, absorbance (OD) read-out; stronger effect = lower value;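 tested at 8 µM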.
Assay [2] is described as follows: viability loss in pontine glioma line – cell-based, SU-DIPG-XVII, MIPE5.0, CellTiter-Glo, qHTS, dose response (AID 1347060; cut-off not given, nearly all actives have AC50 up to about 26 µM;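 as to AC50: cells exposed to compound for 48 hours before viability readout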). The conditions noted are these: CellTiter-Glo ATP luminescence. (In ATP-based viability assays light output follows the ATP content of the culture.)
Assay [3] in a line: viability loss in pontine glioma line – cell-based, SU-DIPG-XIII, MIPE4.0, CellTiter-Glo, qHTS, dose response (AID 1347061; cut-off not given, nearly all actives have AC50 up to about 37 µM;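 also: cells exposed to compound for 48 hours before readout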). To be noted: CellTiter-Glo ATP luminescence.
The nature of assay [4]: viability loss in pontine glioma line – cell-based, JHH-DIPG-1, MIPE4.0, CellTiter-Glo, qHTS, dose response (AID 1347062; cut-off not given, nearly all actives have AC50 up to about 27 µM;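 as to AC50: cells exposed to compound for two days before readout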). To be noted: JHH-DIPG-1 viability, CellTiter-Glo ATP luminescence.
Assay [5] is described as follows: viability loss in pontine glioma line – cell-based, SU-DIPG-IV, MIPE4.0, CellTiter-Glo, qHTS, dose response (AID 1347063; cut-off not given, nearly all actives have AC50 up to about 30 µM;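 also: compound exposure lasted 48 hours before the viability readout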). The conditions noted are these: CellTiter-Glo ATP luminescence.
The nature of assay [6]: viability loss in pontine glioma line – cell-based, SU-DIPG-XIII, MIPE5.0, CellTiter-Glo, qHTS, dose response (AID 1347064; cut-off not given, nearly all actives have AC50 up to about 23 µM;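 as to AC50: cells exposed to compound for 48 hours before the viability read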). To be noted: CellTiter-Glo ATP luminescence.
Assay [7] is described as follows: viability loss in pontine glioma line – cell-based, SU-DIPG-XXV, MIPE5.0, CellTiter-Glo, qHTS, dose response (AID 1347065; cut-off not given, nearly all actives have AC50 up to about 26 µM;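 also: cells exposed to compound for 48 hours before ATP readout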). To be noted: CellTiter-Glo ATP luminescence.
Assay [8] in a line: growth inhibition of DIPG cells – cell-based, MIPE4.0 library, CellTiter-Glo luminescence, qHTS (AID 1347066; cut-off not given, nearly all actives have AC50 up to about 30 µM;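 also: cells exposed to compound for 48 hours before readout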). The conditions noted are these: SU-DIPG-VI viability, CellTiter-Glo ATP luminescence.
Assay [9] in a line: JHH-DIPG-1 glioma cell viability, MIPE5.0 library, CellTiter-Glo luminescence, qHTS (AID 1347067; cut-off not given, nearly all actives have AC50 up to about 26 µM;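 also: cells exposed to compound for 48 hours before readout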). To be noted: JHH-DIPG-1 glioma viability, CellTiter-Glo ATP luminescence.
A short description of assay [10]: growth inhibition of DIPG cells – cell-based, MIPE5.0 library, qHTS (AID 1347068; cut-off not given, nearly all actives have IC50 up to about 30 µM;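 as to IC50: cells exposed to compound for 48 hours before viability readout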). To be noted: SU-DIPG-XXV viability. A general note: Quantitative high-throughput screening tests each substance at several concentrations.
The nature of assay [11]: viability loss with induced miR-34 in A549 – imaging, A549 dox-inducible miR-34, nuclei and caspase counts, primary screen (AID 1347080;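 active = compounds whose cell count with miR-34 switched on is under 0.7 times the count with it off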). To be noted: A549 miR-34 inducible, Hoechst nuclei count, 48 h.
Assay [12] can be described thus: galactose survival enhancers in mitochondrial complex I cybrids – cell-based, galactose medium, ATP luminescence, primary screen (AID 1645843;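 active = z-score of at least 1.8 in each of two replicates, scored against plate mean and spread of sample wells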;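 also: positive z means more ATP and so rescue of galactose-driven cybrid death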). The conditions noted are these: complex I mutant cybrid cells, 72 h, stronger effect = higher value.
Assay [13] in a line: blockers of polyQ-driven CASP3 activation – cell-based (AID 1583). To be noted: polyglutamine-induced caspase-3 activation, cell assay; stronger effect = higher value;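 tested at 10 µM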.
The nature of assay [14]: yeast 75Q aggregation reduction – 75Q-TubU reporter (AID 1593). The conditions noted are these: Yeast 75Q polyglutamine aggregation reporter.
Assay [15] in a line: restoration of touch response, mutant HTT neurons – whole organism, C. elegans mechanosensory neurons, N-terminal huntingtin (AID 1599). To be noted: C. elegans polyQ-huntingtin mechanosensory neurons, stronger effect = higher value.
Assay [16] in a line: blockers of cytochrome c efflux from mitochondria – biochemical, purified mitochondria (AID 1603).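 Also: mouse liver mitochondria challenged with calcium chloride; signal normalized to the plate average as 100%.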 To be noted: stronger effect = lower value.
A short description of assay [17]: polyglutamine aggregate formation blockers (AID 1604). The conditions noted are these: polyglutamine-induced protein aggregation inhibition assay; stronger effect = higher value; tested at 2.5 µM.
A short description of assay [18]: glutamate transport activators, MN-1 cells, MN-1 cell line (AID 1612).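 Also: tested at 1 µM final; 0% = mean of DMSO vehicle wells on each plate; positive means more glutamate uptake than control and negative means less.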 The conditions noted are these: MN-1 motor neuron cells, stronger effect = higher value.
Assay [19] can be described thus: GFP-Q80 aggregate reduction, neuronal-like cells, cell-based, NGF-treated PC12, GFPQ80 (AID 1614).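 Also: lower means fewer inclusions and 0 means no inclusions at all.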 To be noted: PC12 NGF-treated GFP-polyQ80 inclusion reduction.
Assay [20] in a line: 75Q-TubH aggregate inhibition, S. cerevisiae, yeast (AID 1616). To be noted: S. cerevisiae 75Q-TubH polyglutamine aggregation suppression; stronger effect = higher value.
The nature of assay [21]: P. berghei load reduction in hepatocytes – cell-based, HepG2, luciferase luminescence, HepG2 viability, primary screen (AID 624349; in the data active = parasite load remaining mostly below about 12%, no sharp cut-off; inactive = mostly above about 10%;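 also: 100% = mean of DMSO negative control wells on the same plate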). To be noted: P. berghei liver stage in HepG2, luciferase luminescence, concentration not given here; parasite load remaining: stronger effect = lower value; viability: measured here: HepG2 viability without parasites.
The nature of assay [22]: EMT-state selective cytotoxicity in co-culture – imaging, PC-3E GFP, TEM4-18 mCherry, primary screen (AID 1345086;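 active = compounds killing one labelled cell type while sparing the other, by normalised counts and ratio limits, not self-fluorescent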;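 as to all read-outs here: cells exposed to compound for 72 h before imaging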;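 as to red/green cell ratio (normalised): normalised mesenchymal count divided by normalised epithelial count so high means epithelial killing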). The conditions noted are these: PC-3E GFP / TEM4-18 mCherry co-culture, imaging cell counts, at 1 µM; for red/green cell ratio (normalised): actives lie on both sides, counts scaled to control wells, 1 = unselective.
Assay [23] can be described thus: compounds altering HSF1 focus formation in cells – imaging, Selleck Cancer Library (AID 1347162; in the data active = plate-normalised HSF1 focus index below about 0.46). To be noted: human cells, HSF1 nuclear foci imaging, at 10 µM; SSMD: measured here: HSF1 foci SSMD mean; cell count: measured here: cell number; plate-normalised HSF1 focus index: stronger effect = lower value.
The nature of assay [24]: MELAS cybrid and Rieske KO viability enhancers – cell-based, MELAS cybrids, Rieske KO mouse fibroblasts, CellTiter-Glo, primary screen (AID 1508586;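 active = mean z-score across replicates of 1.96 or higher in either the MELAS or the Rieske mutant cell line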;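 also: z relative to plate mean and SD of compound and empty wells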). To be noted: low glucose.
A short description of assay [25]: drug combination growth inhibition, ovarian cancer – cell-based, oncology-focused library, rucaparib conditional, profiling panel (AID 1508598). The conditions noted are these: patient-derived ovarian cancer cells, CellTiter-Glo viability, 144 h, stronger effect = lower value.
Setting [26] is: stronger effect = lower value, cell number ratio, induced over uninduced.
Where [27] appears, read: measured here: relative caspase fold change +Dox/-Dox.
The mark [28] stands for this setting: measured here: total cells with miR-34 induction, stronger effect = lower value.
[29] abbreviates: measured here: total cells without miR-34 induction.
The mark [30] stands for this setting: measured here: epithelial PC-3E GFP cell survival.
Setting [31] is: measured here: mesenchymal TEM4-18 mCherry cell survival.

For orientation: remaining activity means the signal under treatment as a percentage of the control signal. For `CCN(c1ccccc1)c1cc(NC)[n+](C)c(C)n1`, in assay [1], the remaining activity is 84.7% (inactive). In addition, the result in [2], in [3], in assay [4], in assay [5], in assay [6] and in assay [7] was inactive. Further, the compound was classed as inactive in [8], in assay [9] and in [10]. In addition, the fold change was 1.03 (inactive) in assay [11] (setting [26]) and 0.719 in assay [11] (setting [27]). The cell count in assay [11] (setting [28]) stood at 7990; in assay [11] (setting [29]), 7790. Also, the z-score in [12] is 0.245 (inactive).
The term inhibition denotes the relative decrease from the control value, in per cent. By viability is commonly meant a read-out of living cells in per cent, often relative to untreated cells. The compound `CC(=O)[C@@]1(O)CCC2C3C=C(Cl)C4=CC(=O)[C@@H]5CC5[C@]4(C)C3CC[C@@]21C` (some centres undefined) came in with an inhibition in assay [13] of 39.2%. In assay [14], this compound came in with a score of 0.81. The rescue above control in assay [15] came out at 12.8. Besides, in [16], the cytochrome c release ratio is 1.45. The inhibition of aggregation in assay [17] is 9.8%. For the same compound, the glutamate uptake change in [18] is -5.81%. In [19], this compound showed an inclusion score of 2. The same compound registered an aggregation suppression score in assay [20] of 0.681. Further, in assay [21], the parasite load remaining was 143% (inactive) and the viability turned out to be 89.2%. In [22], the red/green cell ratio (normalised) was 0.82 (inactive). Besides, the normalised cell number in assay [22] (setting [30]) turned out to be 1.07. The normalised cell number in assay [22] (setting [31]) is 0.88.
As for `CC(=O)N1CCCC1C(=O)O` (centres undefined), in assay [21], the parasite load remaining was 194% (inactive) and the viability turned out to be 68.3%. The red/green cell ratio (normalised) in assay [22] was 0.79 (inactive). Further, the normalised cell number in [22] (setting [30]) was found to be 1.3. Also, in assay [22] (setting [31]), the normalised cell number is 1.03.
The compound `CC(=O)N[C@@H]1[C@@H](C(O)[C@H](O)CO)O[C@](O)(C(=O)O)C[C@@H]1O` (some centres undefined) displayed an inhibition in assay [13] of 7.5%. Further, the score in assay [14] came to 1.07. The rescue above control in [15] is -7.75. Further, the cytochrome c release ratio in assay [16] came to 0.26. For the same compound, the inhibition of aggregation in assay [17] was -20.4%. Further, the glutamate uptake change in [18] stood at 11.8%. The same compound had an inclusion score in [19] of 2. The compound further displayed an aggregation suppression score in assay [20] of 0.464. Further, the red/green cell ratio (normalised) in [22] was 0.94 (inactive). Moreover, the results for the normalised cell number in assay [22] (setting [30]) and in [22] (setting [31]) were 1.19 and 1.12, respectively.
In general, AC50 refers to the concentration giving half of the maximal activity seen. Usually IC50 stands for the point on the concentration scale where inhibition reaches its midpoint. Regarding `NC(=O)Nc1sc(-c2ccc(F)cc2)cc1C(N)=O`, in [21], the parasite load remaining was 72.5% (inactive). Moreover, the viability in [21] is 79.5%; in assay [25] (at 0.000305 µM, OCI-C5x cells, with rucaparib 10 µM, 100% = cells with rucaparib alone), 113% (inactive); in assay [25] (at 0.000305 µM, OCI-C5x cells, without rucaparib), 127% (inactive); in assay [25] (at 0.000305 µM, OCI-P5x cells, with rucaparib 20 µM, 100% = cells with rucaparib alone), 116% (inactive); in assay [25] (at 0.000305 µM, OCI-P5x cells, without rucaparib), 109% (inactive); in assay [25] (at 0.00122 µM, OCI-C5x cells, with rucaparib 10 µM, 100% = cells with rucaparib alone), 118% (inactive). The viability in [25] (at 0.00122 µM, OCI-C5x cells, without rucaparib) was 126% (inactive); in assay [25] (at 0.00122 µM, OCI-P5x cells, with rucaparib 20 µM, 100% = cells with rucaparib alone), 106% (inactive); in [25] (at 0.00122 µM, OCI-P5x cells, without rucaparib), 106% (inactive); in [25] (at 0.00488 µM, OCI-C5x cells, with rucaparib 10 µM, 100% = cells with rucaparib alone), 124% (inactive). In assay [1], the remaining activity was 122% (inactive). The concentration at half-maximal activity (AC50) in [2] is 9.34 µM (active); in assay [3] it was 11.8 µM (active); in assay [4] it was 4.69 µM (active); in assay [5] it was 1.05 µM (active); in assay [6], 20.9 µM (active); in assay [7], 7.42 µM (active). The AC50 in assay [8] is 16.6 µM (active); in assay [9], 5.9 µM (active). Further, the 50% inhibitory concentration (IC50) in assay [10] is 14.8 µM (active). For the same compound, the fold change in [11] (setting [26]) is 0.943 (inactive) and 1.1 (inactive); in assay [11] (setting [27]) it was 0.476 and 0.704. The cell count in [11] (setting [28]) was 1490 and 2380; in [11] (setting [29]), 1580 and 2160; in [23], 6750. The same compound registered an SSMD in [23] of -1.15. Also, the plate-normalised HSF1 focus index in assay [23] is 0.95 (inactive). Also, the z-score is 0.0212 (inactive) in [24] (MELAS cybrid survival, CellTiter-Glo 48 h, stronger effect = higher value) and 0.196 in assay [24] (Rieske KO mouse fibroblast survival, CellTiter-Glo 72 h).
